Assay outcomes deposited in PubChem by National Center for Advancing Translational Sciences (NCATS).
ATXN2 expr inh – reduces ATXN2 reporter expression in HEK-293 cells; HEK-293 ATXN2-luciferase reporter, luminescence, 24 h; Potency, µM (series often up to 57 µM), for the others: at the highest dose activity change, negative = inhibition, most hits filed as inhibitors; actives 0.72% (n = 360,000); also: % is scaled to controls: 0 for no effect and ±100 for the full control effect; nearly all actives have a fitted effect of over 55% in size
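ATXN2-luciferase reporter cells (luciferase flanked by upstream and downstream ATXN2 gene portions) were treated 24 h at 37 °C with compounds at up to 57 uM. SteadyGlo luminescence gave expression; GF-AFC fluorescence gave viability.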
HepG2 tox – kills HepG2 cells in TGF-b inhibitor counter-screen; HepG2 CAGA-GFP viability, ATP luminescence, 18 h; Potency, µM (titrated, usually from 46.1 µM), inactives show at the top dose activity change, negative = cytotoxicity, actives largely listed as cytotoxic; actives 0.76% (n = 410,000); AID 588856
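CellTiter-Glo luminescence gave cytotoxicity after 18 hours at 37 degrees C. The cells were HepG2 CAGA-GFP in 1% FBS DMEM, stimulated with 500 pg/mL TGF-beta after compound addition. %Activity was normalised to no-cell wells (complete cell-killing) and DMSO (no toxicity), and curves were fitted and classified.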
DT40 TDP1 CPT – growth inhibition of DT40 Tdp1-/-;hTDP1 cells with camptothecin (screen for TDP1 inhibitors). actives 12% (n = 420,000). Potency, µM (series often up to 46.2 µM), inactives show top-dose activity change, negative = growth inhibition, usual class: inhibitors. chicken DT40 Tdp1-/-;hTDP1 cells + 20 nM CPT, ATP luminescence, 48 h; also: % is scaled to controls: 0 for no effect and ±100 for the full control effect; nearly all actives have a fitted effect of over 55% in size
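Cell growth measured by CellTiter-Glo luminescence after a minimum 48 h, 37 C compound exposure with 20 nM CPT in Tdp1-knockout DT40 cells stably expressing hTDP1, seeded 400/well; qHTS titration format.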
TDP1 cell noCPT – qHTS for Inhibitors of human tyrosyl-DNA phosphodiesterase 1 (TDP1): qHTS in cells in absence of CPT | AID 686978, 2013 | actives 15% (n = 420,000) | DT40 Tdp1-/- hTDP1 cells, no CPT, ATP luminescence, 48 h | Potency, µM (titrated, usually from 46.2 µM), for inactives: top-dose activity change, negative = growth inhibition, hits mostly inhibitors; also: % is scaled to controls: 0 for no effect and ±100 for the full control effect; nearly all actives have a fitted effect of over 55% in size
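Seeded 400 DT40-hTDP1 cells/well (vehicle DMSO, no 20 nM CPT); pinned compounds; ≥48 hr at 37 °C; CellTiter-Glo luminescence as viability measure.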
ATXN viability – viability counter-screen for ATXN expression inhibitors | AID 651635 | Potency, µM (titrated, usually from 56.7 µM), usual class: cytotoxic | S2 cells (HEK-293 line with an ATXN2-luciferase reporter) viability, CellTiter-Fluor protease fluorescence, 24 h | actives 0.49% (n = 400,000); also: nearly all actives have a fitted effect of over 40% in size
TGFb SMAD3 inh – inhibitors of TGF-b signaling | actives 1.2% (n = 410,000) | HepG2 CAGA-GFP TGF-b/SMAD3 reporter, GFP fluorescence, 18 h; TGF-beta stimulated, 500 pg/mL final | AID 588855 | Potency, µM (series often up to 46.1 µM), for inactives: at the top dose activity, negative = inhibition, hits mostly inhibitors; also: % is scaled to controls: 0 for no effect and ±100 for the full control effect; nearly all actives have a fitted effect of over 65% in size
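HEPG2 CAGA-GFP reporter cells (1000/well, DMEM with 1% FBS) received compounds, then recombinant TGF-beta at 500 pg/mL final for 18 hours at 37 degrees C. Per-cell GFP summed per well was normalised to unstimulated and stimulated DMSO controls before curve fitting.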
The depositor's hits bear a star; i = inactive; ? = inconclusive; . = not tested or not shown; ! = not confirmed by another sample. A selection: hits, their analogues and other compounds. The true share with any hit is near 17%. Calls follow the shape of the dose curve; as a rule, active = well fitted curve in the direction sought with a large enough effect; inconclusive = small, poorly fitted or top-dose-only effect, or another doubt; inactive = no such curve, though single readings can be large; an effect the other way counts as inactive or inconclusive. Potency is read from the fitted curve at half-maximal effect.

SMILES	ATXN2 expr inh	HepG2 tox	DT40 TDP1 CPT	TDP1 cell noCPT	ATXN viability	TGFb SMAD3 inh
CCOC(=O)C1CCN(/C=C2/C(=O)NC(=O)N(Cc3ccco3)C2=O)CC1	-2%	7%	-12%	-22%	i	0%
CCCCCn1c(=O)c(C(=O)NCc2ccco2)c(O)c2ccccc21	-17%	4%	?	16µM*	i	48%
CN1C(=O)C(=Cc2sc(=O)n(-c3ccccc3)c2N(C)C)C(=O)N(C)C1=O	?	-2%	16µM*	?	?	5%
CCOc1ccc2nc(NC(=O)c3cccn(Cc4ccc(Cl)cc4)c3=O)sc2c1	1%	-13%	0%	0%	i	8%
CCN1C[C@]2(COC)CC[C@H](O)[C@@]34[C@@H]5C[C@H]6[C@@H](OC)[C@H]5[C@](O)(C[C@@H]6OC)[C@@](O)([C@@H](OC)[C@H]23)[C@@H]14	.	.	.	.	i	.
CCOC(=O)c1cccc(NC(=O)NCc2ccc3c(c2)CCN3C(=O)c2ccccc2)c1	-1%	-13%	16µM*	16µM*	i	?
Cc1ccc(O)c(C(=O)c2cc(C(=O)NCCC(C)C)c(=O)n(CCC(C)C)c2)c1	-31%	8%	23µM*	18µM*	?	?
CCOC(=O)[C@]12Cc3ccccc3[C@H]1N(Cc1ccccc1)C(=O)c1cc(F)c(F)cc12	?	.	?	23µM*	?	.
COc1cc(C2c3cc(O)c(OC)cc3CC3C(=O)OCC32)ccc1O (configuration not stated)	7%	2%	18%	3%	i	0%
CCC(=Nc1ccc(Cc2ccncc2)cc1)c1c(O)n(C)c(=O)n(C)c1=O	-18%	-10%	5µM*!	5µM*	i	21%
CCN(CC(=O)Nc1ccc(NC(C)=O)cc1)C(=O)CSC(c1ccccc1)c1ccccc1	-3%	-11%	?	-26%	i	1%
CCOc1cc2c(cc1OCC)-n1cccc1C(c1cccc(F)c1F)NC2 (configuration not stated)	-1%	-8%	?	23µM*	i	0%
Cn1nc(C(F)(F)F)c(-c2ccccc2)c1N	-18%	-30%	6%	-14%	i	0%
O=C(CN1CCCCC1)c1ccccc1	.	-16%	-27%	-15%	.	?
CCN1C[C@@]2(OC(=O)c3ccccc3NC(C)=O)CCC(OC)[C@@]34C5CC6C(OC)C[C@@](O)(C(CC23)[C@@H]14)C5(O)C6OC (some centres not stated)	.	.	-3%	4%	.	.
COCC(=O)Nc1nnc(SCC(=O)NCc2cccs2)s1	-1%	-1%	-25%	-16%	i	?
Cc1[nH]c2c(Cl)cccc2c(=O)c1CN1CCCCCC1	9%	-12%	?	-16%	i	3%
COc1ccc(/C=N\NC(=O)c2cccc(F)c2)cc1COc1ccccc1	5%	46%	0.82µM*	0.65µM*	?	?
c1ccc2c(CCN3CCCCC3)c[nH]c2c1	10%	-22%	-14%	0%	i	3%
Cc1ccc2c(c1)C1CN(C)CCC1N2C(=O)c1cccnc1Cl (configuration not stated)	.	-28%	-14%	-22%	i	-2%
CC1OC(=O)C(C(C)C)NC(=O)C(C(C)C)OC(=O)C(C(C)C)NC(=O)C(C)OC(=O)C(C(C)C)NC(=O)C(C(C)C)OC(=O)C(C(C)C)NC(=O)C(C)OC(=O)C(C(C)C)NC(=O)C(C(C)C)OC(=O)C(C(C)C)NC1=O (configuration not stated)	.	.	0.18µM*	0.22µM*	.	.
CCCCN1CC(COCc2ccccc2)Oc2cccc(Oc3ccc(C(C)C)cc3)c2S1(=O)=O (configuration not stated)	-3%	4%	10µM*	5.2µM*	i	-3%
Nc1nc2ccc(Cl)cc2c2nc(-c3ccco3)nn12	.	.	6.3µM*	8.9µM*	.	.
COc1ccc2oc(-c3cccc(NC(=O)c4ccc(C#N)cc4F)c3)nc2c1	0%	-15%	.	.	?	10%
Cc1cccc(C)c1-n1nnnc1C(C1CC1)N1CCC(n2c(=O)[nH]c3ccccc32)CC1 (configuration not stated)	10%	-19%	?	?	i	-2%
SMILES	ATXN2 expr inh	HepG2 tox	DT40 TDP1 CPT	TDP1 cell noCPT	ATXN viability	TGFb SMAD3 inh
CCOC(=O)c1cc2ccccc2n1C1CCN(Cc2ccccc2)CC1	-7%	.	?	16µM*	?	.
c1ccc2c(CN3CCCCC3)c[nH]c2c1	-10%	-29%	8.2µM*	?	i	0%
Cc1nn2c(=O)cc(COC(=O)c3ccccc3NC(=O)c3cccs3)nc2s1	.	-6%	9.2µM*	10µM*	.	-6%
Clc1cccc(/C=N\Nc2nccs2)c1	2%	9%	15µM*	4.6µM*	i	-23%
CCOC(=O)c1nc2ccccc2c(=O)n1-c1ccc(C)cc1C	-17%	5%	8.2µM*	10µM*	i	6%
COc1ccc(C)cc1NC(=O)CN1CCN(CC(=O)Nc2ccccc2F)CC1	-20%	3%	23µM*	15µM*	i	6%
CCOC(=O)c1oc2ccc(S(=O)(=O)n3nc(-c4ccc(Cl)cc4)cc3N)cc2c1C	2%	-14%	23µM*	12µM*	i	?
O=C1CN2CCOC2(c2ccccc2Cl)c2cc(Cl)ccc2N1 (configuration not stated)	5%	.	.	.	i	.
COCCN(CC(=O)Oc1ccccc1P(=O)(OC)OC)Cc1ccccc1	-24%	37%	1%	-13%	i	30%
CNC(=O)NC(O)C(Cl)(Cl)Cl (configuration not stated)	1%	9%	-2%	8%	i	23%
O=C(Nc1ccc(Cl)c(C(F)(F)F)c1)C1CCCN(S(=O)(=O)c2cccc3cccnc23)C1 (configuration not stated)	.	-25%	7.3µM*	6.5µM*	.	?
CCOc1ccc2nc(NC(=O)c3cccn(Cc4ccccc4)c3=O)sc2c1	2%	-10%	?	?	i	?
